# Laboratory results from PubChem BioAssay (NCI).
# This is part of a sample that, as a whole, favours compounds with a hit. Of some 83,000 tested, about 20% had one in any assay.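 Each cell line was grown in a 96-well plate and treated with one concentration of compound for 48 hours. Values below 10 were considered active.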 Values without a mark were called inactive. Active and inactive are the calls of the source.
# Key:
# Experiment in all cases: NCI-60 one-dose screen, 48 h (100 = growth as untreated, 0 = no growth, -100 = all killed)
# Settings in all cases: 10 µM unless noted
# DU-145 prostate = tested on: DU-145 prostate
# K-562 leukemia = tested on: K-562 leukemia
# MALME-3M melanoma = tested on: MALME-3M melanoma
# MDA-MB-231 breast = tested on: MDA-MB-231 breast
# RXF 393 renal = tested on: RXF 393 renal
# SF-268 CNS = tested on: SF-268 CNS
# SF-295 CNS = tested on: SF-295 CNS
# SF-539 CNS = tested on: SF-539 CNS
# UACC-257 melanoma = tested on: UACC-257 melanoma
# M14 melanoma = tested on: M14 melanoma
# HCT-15 colon = tested on: HCT-15 colon
# HT29 colon = tested on: HT29 colon
# SNB-75 CNS = tested on: SNB-75 CNS
# SNB-19 CNS = tested on: SNB-19 CNS
# U251 CNS = tested on: U251 CNS
# PC-3 prostate = tested on: PC-3 prostate
# SK-MEL-5 melanoma = tested on: SK-MEL-5 melanoma
# LOX IMVI melanoma = tested on: LOX IMVI melanoma
# SK-MEL-28 melanoma = tested on: SK-MEL-28 melanoma
# UACC-62 melanoma = tested on: UACC-62 melanoma
Structure (SMILES),growth (DU-145 prostate),growth (K-562 leukemia),growth (MALME-3M melanoma),growth (MDA-MB-231 breast),growth (RXF 393 renal),growth (SF-268 CNS),growth (SF-295 CNS),growth (SF-539 CNS),growth (UACC-257 melanoma),growth (M14 melanoma),growth (HCT-15 colon),growth (HT29 colon),growth (SNB-75 CNS),growth (SNB-19 CNS),growth (U251 CNS),growth (PC-3 prostate),growth (SK-MEL-5 melanoma),growth (LOX IMVI melanoma),growth (SK-MEL-28 melanoma),growth (UACC-62 melanoma)
COc1ccc(C2=C/C(=C\c3ccc(Cl)cc3)C(=O)N2/N=C/c2ccc(Cl)cc2)cc1,105%,89.2%,96.4%,88.8%,99.3%,92.6%,100%,101%,88.7%,100%,98.8%,86.8%,105%,96.7%,84.5%,91.4%,99.5%,99.1%,101%,–
CCC/C(=N\NC(N)=O)C(OC)OC,96.2%,118%,99.5%,85.8%,102%,98.9%,112%,89.2%,103%,96.9%,105%,97.8%,67.9%,102%,92.3%,97%,100%,84.4%,96.4%,–
CCN(CC)c1ccc(/C=C\c2cc(C)c3cc(C)ccc3n2)cc1,61.5%,13.1%,32.9%,54.2%,16.1%,40.2%,24.4%,20.1%,24.4%,15.9%,21.1%,-17.9% (active),39.7%,49.5%,25.6%,23.1%,2.69% (active),–,50.7%,36.8%
COc1ccc(/C=C/C(=O)c2ccc(Nc3nc(Nc4ccc(F)cc4)nc(Nc4ccc(Cl)cc4)n3)cc2)cc1,104%,85.4%,164%,95.3%,1.27% (active),100%,81.8%,109%,107%,95.2%,100%,94.1%,95.6%,115%,111%,81.4%,83.6%,102%,110%,–
Cc1cscc(C)c1=S,4.23% (active),96%,96.1%,97.8%,71.2%,95.7%,76%,96.9%,89%,93.1%,9.4% (active),19.5%,108%,100%,80%,77%,90.2%,–,120%,90%
CCN(CC)CCOc1nc2c3ccc(Cl)cc3nn2c2ccccc12,26.4%,1.82% (active),35.8%,21.3%,7.71% (active),44.6%,29%,17.8%,16.1%,44.5%,4.7% (active),15.2%,33.5%,24.2%,16.4%,34.1%,51.3%,-47.2% (active),44.8%,–
CCC(CC)(N(CC(=O)O)CC(=O)O)C(CC)(CC)N(CC(=O)O)CC(=O)O,119%,101%,133%,110%,120%,114%,108%,109%,100%,106%,131%,89.9%,108%,107%,102%,85.1%,105%,–,108%,102%
CC1(C)CCC(S(=O)(=O)c2ccc3c(c2)/C(=N\O)c2cc(S(=O)(=O)N4CCN(c5ccc(F)cc5O)CC4)ccc2-3)CC1,-46% (active),-78.4% (active),-70.5% (active),-63.7% (active),-90% (active),-54.4% (active),-57.1% (active),-88.2% (active),-80.6% (active),-81.9% (active),-75.1% (active),-88.7% (active),-97.6% (active),-72.7% (active),-97.7% (active),-64.2% (active),-93.6% (active),-82.6% (active),-72.2% (active),–
